Assay outcomes from PubChem BioAssay.
S1P1 ag = activates the human S1P1 receptor. S1P1 agonist cell-based reporter assay. activation, % at 4.5 µM. hit rate 1.5% among 16,000. AID 1044, 2008; in the data active means activation above about 80%
Target sequence (P21453 whole entry, looked up): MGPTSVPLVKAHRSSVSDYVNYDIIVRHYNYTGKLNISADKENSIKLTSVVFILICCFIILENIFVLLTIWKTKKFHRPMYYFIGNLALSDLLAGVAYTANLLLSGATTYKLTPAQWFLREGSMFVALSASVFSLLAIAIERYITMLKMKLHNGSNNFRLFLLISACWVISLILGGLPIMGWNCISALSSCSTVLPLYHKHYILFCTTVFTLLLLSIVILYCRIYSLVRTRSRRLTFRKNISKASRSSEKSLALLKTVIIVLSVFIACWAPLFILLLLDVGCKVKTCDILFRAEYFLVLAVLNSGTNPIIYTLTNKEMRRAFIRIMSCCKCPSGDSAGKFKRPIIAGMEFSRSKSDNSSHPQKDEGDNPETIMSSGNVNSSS
NOTCH agonist = agonists of NOTCH signaling. NOTCH signaling luciferase reporter cells, luminescence. activation, % at 2.5 µM. hit rate 0.4% among 15,000. AID 434982, 2010; in the data active means activation above about 2.2%
TLR4-MyD88 inh = inhibitors of human TLR4-MyD88 binding | Toll-like receptor 4 (Homo sapiens), O00206 | hit rate 0.06% among 16,000 | inhibition, % at 10 µM | Cell-based TLR4-MyD88 binding inhibition assay | AID 811, 2007; in the data active means inhibition above about 45%
KOR antag MB = antagonists of human kappa opioid receptor OPRK1, Maybridge library; inhibition, % at 9 µM; Kappa-type opioid receptor (Homo sapiens), P41145; hit rate 0.4% among 16,000; AID 652031, 2013; OPRK1 cells, antagonist mode, fluorescence readout; in the data active means inhibition above about 50%
Numbers without * were called inactive; x = no result shown. Only some compounds are listed: those with a hit (about 2.2% of all), similar ones and a draw of the others.

SMILES	S1P1 ag	NOTCH agonist	TLR4-MyD88 inh	KOR antag MB
NS(=O)(=O)c1cccc(NC(=O)c2cnc3ccccc3n2)c1	-11	0	2	-2
Cc1c(-c2nc(-c3ccc(C(C)(C)C)cc3)no2)n(C)oc1=O	95*	-1	2	12
CC(C)(C)c1cc(C(=O)NNC(=S)Nc2ccccc2)n(Cc2ccc(Cl)cc2Cl)n1	101*	-1	-2	-3
O=C(CSc1n[nH]c(=O)n1-c1ccc2c(c1)OCCO2)c1csc2ccccc12	-7	0	-13	-5
Cc1cc(NC(=O)CSc2n[nH]c(=O)n2-c2ccc3c(c2)OCCO3)n(-c2ccccc2)n1	-7	2.2*	-6	0
Clc1ccc2c(Nc3ccc4c(c3)OCO4)ccnc2c1	25	-1	x	51*
CC(=O)/C(C=Nc1cc(C)c(O)c(Cl)c1)=C(\C)O	-35	0	0	4
O=S(=O)(NCCSCc1csc2ccc(Cl)cc12)c1ccc(Cl)cc1	90*	-1	16	-23
Nc1ncnc(SCc2nc(-c3ccc(OC(F)(F)F)cc3)no2)n1	4	-1	1	-4
O=S(=O)(Nc1ccc2c(c1)OCCO2)c1csc(-c2cc(C(F)(F)F)on2)c1	82*	0	6	3
FC(F)(F)Oc1ccc(-c2noc(-c3ccno3)n2)cc1	91*	1	-1	3
Cc1ccsc1/C=C/C(=O)O/N=C(\N)c1ccc(C(F)(F)F)cc1	100*	-1	x	6
Cc1nnc(SCc2ccc([N+](=O)[O-])cc2)s1	-2	0	3	2
O=S(=O)(Nc1cc(C(F)(F)F)ccc1F)c1cc(C(F)(F)F)ccc1Cl	85*	0	-9	14
CC1COC(c2cccc([N+](=O)[O-])c2)N1 (stereo not drawn)	11	-1	0	56*
CCOC(=O)c1ccc(NC(=S)NC)cc1	-11	2.9*	-7	-15
CCOc1cc(N2CCOCC2)c(OCC)cc1NS(=O)(=O)c1ccccc1	9	0	-2	18
OC[C@@H](O)[C@H](O)[C@H](O)[C@@H](O)C(SCc1ccccc1)SCc1ccccc1	103*	0	11	4
N#CC(CO)Cc1cc([N+](=O)[O-])ccc1N1CCCCC1 (stereo not drawn)	95*	0	1	-16
O=[N+]([O-])c1ccc(N/N=C/c2ccc(-c3cccs3)s2)nc1	71	0	17	79*
O=S(=O)(c1cc(Br)c(Cl)s1)N1CCC(Cc2ccccc2)CC1	-2	-1	-10	3
O=S(=O)(Nc1cc(C(F)(F)F)cc(C(F)(F)F)c1)c1cccc2nsnc12	89*	0	3	17
Clc1ccc(COc2ccc(-c3noc(C4CC4)n3)cc2)cc1	101*	0	0	0
Cc1cc(C(=O)Nc2ccc(N3CCOCC3)cc2)nn1C	1	0	-2	-5
Cc1ccc(Nc2ccnc3cc(Cl)ccc23)cc1F	-10	0	-5	36
SMILES	S1P1 ag	NOTCH agonist	TLR4-MyD88 inh	KOR antag MB
Cn1c(C(F)(F)F)n[nH]c1=S	-17	0	-14	-2
CCOC(=O)C(NC(=O)c1ccco1)(Nc1ccc(F)c(Cl)c1)C(F)(F)F (stereo not drawn)	1	0	-1	-7
N#Cc1cccnc1NNC(=O)c1nccnc1C(=O)O	0	-1	13	26
Nc1ccc(Cl)cc1-c1ncon1	-8	x	-6	-5
COc1ccc(CCN2C(=O)CSC2=Nc2ccc(C(C)C)cc2)cc1OC	108*	-1	-1	-56
Cc1c(NC(=O)C2CCCCC2)cccc1[N+](=O)[O-]	-7	0	-10	-10
CCOC(=O)c1ccc(NC(=O)C(=S)NCc2ccccc2)cc1	-4	1	1	1
CN(C)Nc1ccc([N+](=O)[O-])c(NN(C)C)c1C#N	81*	-1	8	-21
COc1ccccc1NC(N)=S	-4	4.8*	4	19
Brc1cn[nH]c1/C=N/Nc1nc(-c2ccccc2)cs1	22	-1	2	8
O=C1CN(c2ccccc2)C(=O)N1c1ccccc1	-3	0	5	-9
Cn1cc(S(=O)(=O)NCc2ccc3c(c2)OCO3)c(C(F)(F)F)n1	12	-1	9	3
CCSC(SCC)[C@@H](O)[C@H](O)[C@H](O)[C@@H](O)CO	7	0	4	-2
O=C1CNC(=S)N1Cc1ccccc1Cl	0	2.5*	-7	-11
COc1cccc(C=NC2CCN(Cc3ccccc3)CC2)c1OC	-5	0	12	23
CCOc1ccccc1/C=N/NC(=O)N/N=C/c1ccccc1OCC	-28	0	4	10
